# Measurements: the supplement of paper PMC8728848
# About 410 targets per protein were measured; listed, in parts, are those with the strongest signals and a random draw of the rest.
# B1: AT3G44510(29) (Arabidopsis thaliana), F4J341 (protein)
# chain: MEEHLQGRIKLHDGRYLAYKERGVPKDDAKFTIVLVHGFGSSKDMNFNVSQELVNEIGIYFVLYDRAGYGESDPNPKRSLKSEAYDVQELADGLEIGSRFYLIGISMGSYTVWSCLKHIPQRLAGVAMVAPVVNFRWPSIPKSLMPKDYRREVAKWSVWIANYFPGLLQWLVTQNMFSTTSMLEKNPVYFNDQDIEVLKHIKGFPMLTKEKLRERGVFGTLRSDFLVAFGDWDFDPADLPDPSLSGPEKGSSSVHIWQGYEDKVMPFQLQRCLCRKLPWIRYHEVPKGGHLIVHYDGICDAILKSLLLGEDLPMYKPKAVITEPA
# Tests used:
# Experiment in all cases: glycan array binding signal (z-score within array); higher = stronger binding
# Settings in all cases: glycan notation: IUPAC condensed, linker removed
# [1] = biological target: Fuc(a1-2)Gal(b1-3)GlcNAc
# How it was run: (§1)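 Columns mapping to the same glycan were averaged after glycan names were converted to IUPAC-condensed notation. The data come from 3228 arrays in the Consortium for Functional Glycomics database, limited to those with an available protein sequence. Binding is reported as a within-array Z-score averaged across arrays of one protein sequence and across linkers.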
# [2] = biological target: Fuc(a1-2)Gal(b1-3)[Fuc(a1-4)]GlcNAc(b1-3)[Gal(b1-4)GlcNAc(b1-6)]Gal(b1-4)Glc
# How it was run: as §1
# [3] = biological target: Fuc(a1-2)Gal(b1-4)GlcNAc(b1-6)GalNAc
# How it was run: as §1
# [4] = biological target: Fuc(a1-2)Gal(b1-4)[Fuc(a1-3)]GlcNAc
# How it was run: as §1
# [5] = biological target: Fuc(a1-2)Gal(b1-4)[Fuc(a1-3)]GlcNAc(b1-2)Man(a1-3)[Fuc(a1-2)Gal(b1-4)[Fuc(a1-3)]GlcNAc(b1-2)Man(a1-6)]Man(b1-4)GlcNAc(b1-4)[Fuc(a1-6)]GlcNAc
# How it was run: as §1
# [6] = biological target: Fuc(a1-2)Gal(b1-4)[Fuc(a1-3)]GlcNAc(b1-3)Gal(b1-4)[Fuc(a1-3)]GlcNAc
# How it was run: as §1
# [7] = biological target: Fuc(a1-2)Gal3S(b1-4)GlcNAc
# How it was run: as §1
# [8] = biological target: Fuc(a1-2)[Gal(a1-3)]Gal
# How it was run: as §1
# [9] = biological target: Fuc(a1-2)[Gal(a1-3)]Gal(b1-4)GlcNAc(b1-2)Man(a1-3)[Fuc(a1-2)[Gal(a1-3)]Gal(b1-4)GlcNAc(b1-2)Man(a1-6)]Man(b1-4)GlcNAc(b1-4)[Fuc(a1-6)]GlcNAc
# How it was run: as §1
# [10] = biological target: Fuc(a1-2)[GalNAc(a1-3)]Gal(b1-3)GalNAc(b1-3)Gal(a1-4)Gal(b1-4)Glc
# How it was run: as §1
# [11] = biological target: Fuc(a1-2)[GalNAc(a1-3)]Gal(b1-3)GlcNAc(b1-2)Man(a1-3)[Fuc(a1-2)[GalNAc(a1-3)]Gal(b1-3)GlcNAc(b1-2)Man(a1-6)]Man(b1-4)GlcNAc(b1-4)[Fuc(a1-6)]GlcNAc
# How it was run: as §1
# [12] = biological target: Fuc(a1-2)[GalNAc(a1-3)]Gal(b1-4)[Fuc(a1-3)]GlcNAc
# How it was run: as §1
# [13] = biological target: Fuc(a1-2)[GalNAc(a1-3)]Gal(b1-4)[Fuc(a1-3)]GlcNAc(b1-3)GalNAc
# How it was run: as §1
# [14] = biological target: Fuc(a1-3)[GalNAc(b1-4)]GlcNAc6S
# How it was run: as §1
# [15] = biological target: Gal(a1-3)Gal(b1-4)Glc
# How it was run: as §1
# [16] = biological target: Gal(a1-3)GalNAc
# How it was run: as §1
# [17] = biological target: Gal(a1-3)[Gal(a1-4)]Gal(b1-4)GlcNAc
# How it was run: as §1
# [18] = biological target: Gal(a1-4)Gal(b1-4)Glc
# How it was run: as §1
# [19] = biological target: Gal(a1-4)Gal(b1-4)GlcNAc(b1-3)Gal(b1-4)Glc
# How it was run: as §1
# [20] = biological target: Gal(b1-3)GlcNAc
# How it was run: as §1
# [21] = biological target: Gal(b1-3)[Fuc(a1-4)]GlcNAc(b1-3)Gal(b1-3)[Fuc(a1-4)]GlcNAc
# How it was run: as §1
# [22] = biological target: Gal(b1-4)GlcNAc(a1-6)Gal(b1-4)GlcNAc
# How it was run: as §1
# [23] = biological target: Gal(b1-4)GlcNAc(b1-2)Man(a1-3)[Gal(b1-4)GlcNAc(b1-2)Man(a1-6)]Man(b1-4)GlcNAc(b1-4)GlcNAc
# How it was run: as §1
# [24] = biological target: Gal(b1-4)GlcNAc(b1-2)[Gal(b1-4)GlcNAc(b1-6)]Man(a1-6)[GlcNAc(b1-4)][Gal(b1-4)GlcNAc(b1-2)[Gal(b1-4)GlcNAc(b1-4)]Man(a1-3)]Man(b1-4)GlcNAc(b1-4)[Fuc(a1-6)]GlcNAc
# How it was run: as §1
# [25] = biological target: Gal(b1-4)GlcNAc(b1-3)Gal(b1-3)GlcNAc
# How it was run: as §1
# [26] = biological target: Gal(b1-4)GlcNAc(b1-3)Gal(b1-4)GlcNAc(b1-2)[Gal(b1-4)GlcNAc(b1-3)Gal(b1-4)GlcNAc(b1-6)]Man(a1-6)[Gal(b1-4)GlcNAc(b1-3)Gal(b1-4)GlcNAc(b1-2)Man(a1-3)]Man(b1-4)GlcNAc(b1-4)[Fuc(a1-6)]GlcNAc
# How it was run: as §1
# [27] = biological target: Gal6S(b1-4)Glc
# How it was run: as §1
# [28] = biological target: GalNAc(a1-3)GalNAc(b1-3)Gal(a1-4)Gal(b1-4)Glc
# How it was run: as §1
# [29] = biological target: GalNAc(b1-3)Gal(a1-4)Gal(b1-4)GlcNAc
# How it was run: as §1
# [30] = biological target: GalNAc(b1-3)Gal(a1-6)Gal(b1-4)Glc
# How it was run: as §1
binder,measurement,setting,value
B1,glycan array binding signal (z-score),[1],0.123
same,glycan array binding signal (z-score),[2],0.203
same,glycan array binding signal (z-score),[3],-0.731
same,glycan array binding signal (z-score),[4],-0.381
same,glycan array binding signal (z-score),[5],-0.458
same,glycan array binding signal (z-score),[6],-0.951
same,glycan array binding signal (z-score),[7],3.33
same,glycan array binding signal (z-score),[8],2.08
same,glycan array binding signal (z-score),[9],-0.079
same,glycan array binding signal (z-score),[10],-0.123
same,glycan array binding signal (z-score),[11],-0.313
same,glycan array binding signal (z-score),[12],-0.818
same,glycan array binding signal (z-score),[13],6.03
same,glycan array binding signal (z-score),[14],-0.561
same,glycan array binding signal (z-score),[15],-0.538
same,glycan array binding signal (z-score),[16],2.52
same,glycan array binding signal (z-score),[17],7.13
same,glycan array binding signal (z-score),[18],3.6
same,glycan array binding signal (z-score),[19],-0.481
same,glycan array binding signal (z-score),[20],-0.484
same,glycan array binding signal (z-score),[21],-0.685
same,glycan array binding signal (z-score),[22],-0.378
same,glycan array binding signal (z-score),[23],-0.419
same,glycan array binding signal (z-score),[24],-0.121
same,glycan array binding signal (z-score),[25],-0.443
same,glycan array binding signal (z-score),[26],-0.519
same,glycan array binding signal (z-score),[27],-0.234
same,glycan array binding signal (z-score),[28],-0.476
same,glycan array binding signal (z-score),[29],3.41
same,glycan array binding signal (z-score),[30],-0.353
